Measurements from PubChem BioAssay.
The source made the active and inactive calls.

Assays:
[1] = system: PRMT1 (protein arginine N-methyltransferase 1); experiment: small molecules binding arginine methyltransferase PRMT1 – biochemical, small-molecule microarray, 635 nm fluorescence, primary screen (AID 1088); conditions: higher = more signal;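 further: binding of Prmt1 protein to compounds spotted on small-molecule microarray slides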
[2] = growth effects on S. cerevisiae YJM789 – YJM789 clinical isolate, OD600, 24 h, basal, primary screen (AID 1089); conditions: higher = more signal, called active from +8 up or from −8 down;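 further: growth of clinical yeast isolate S. cerevisiae YJM 789 seeded 1000 cells per well; test concentration not given here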
[3] = S. pombe growth modifiers, basal conditions – strain 972, OD600, 24 h, no modulator, primary screen (AID 1090);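 further: basal condition with compound alone and no growth modifier present; test concentration not given here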; conditions: S. pombe 972 growth, higher = more signal, called active from +8 up or from −8 down
[4] = budding yeast growth modifiers under rapamycin – strain BY4716, OD600, 96 h, primary screen (AID 1091); further: test concentration not given here; conditions: S. cerevisiae BY4716 + rapamycin, higher = more signal, called active from +8 up or from −8 down
[5] = biological target: Torsin-1A-interacting protein 2 (Homo sapiens) (UniProt Q8NFQ8); experiment: small molecules binding lysate-expressed LULL1 – cell lysate, human LULL1 lysate, 635/667 nm fluorescence, primary screen (AID 1092); conditions: small-molecule microarray, hLULL1 lysate binding, 635 nm fluorescence; higher = more signal;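 further: probe is lysate of COS7 cells overexpressing human LULL1; score merges per-feature 667 nm fluorescence with signal-to-noise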
[6] = optical density change of DRC41 E. coli – strain DRC41, OD650, 24 h, E. coli filamentation project, primary screen (AID 1093);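 further: MC1000 strain lacking acrAB efflux and sulA so SOS filamentation is blocked; test concentration not given here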; conditions: E. coli DRC41 growth, higher = more signal, called active from +8 up or from −8 down
[7] = probe aLefty2 binding to arrayed compounds – biochemical, biotinylated probe, 635/667 nm fluorescence, primary screen (AID 1094); conditions: small-molecule microarray, higher = more signal;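 further: score merges spot fluorescence near 667 nm with spot signal-to-noise ratio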
[8] = system: Noggin (protein binding on small-molecule microarray); experiment: small molecules binding Noggin protein – biochemical, 635/667 nm fluorescence, primary screen (AID 1095); conditions: 635 nm fluorescence, higher = more signal;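 further: score merges 667 nm feature fluorescence with signal to noise over triplicate slides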
[9] = biological target: Neurogenic locus notch homolog protein 3 (Homo sapiens) (UniProt Q9UM47); experiment: small molecules binding NOTCH3 protein – biochemical, 635/667 nm fluorescence, primary screen (AID 1096); conditions: small-molecule microarray, 635 nm fluorescence, higher = more signal
[10] = probe aEGFR binding to arrayed compounds – biochemical, biotinylated probe, 635/667 nm fluorescence, primary screen (AID 1097); conditions: small-molecule microarray, higher = more signal;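 further: probe is a biotinylated anti-EGFR antibody binding compounds printed on slides; score combines fluorescence near 667 nm and signal to noise of each spot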
[11] = system: Plasmodium falciparum Sir2 (PF13_0152, Sir2A); experiment: Plasmodium falciparum Sir2A binding compounds – biochemical, small-molecule microarray, 635 nm fluorescence, primary screen (AID 1098); conditions: fluorescence 635 nm, higher = more signal;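 further: score merges spot fluorescence intensity with its signal-to-noise ratio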
[12] = probe aDKK1 binding to arrayed compounds – biochemical, biotinylated probe, 635/667 nm fluorescence, primary screen (AID 1099); conditions: small-molecule microarray, higher = more signal;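 further: score merges 667nm spot fluorescence with signal to noise across triplicate slides; reference of the scale not given here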
[13] = probe aCHRDL2 binding to arrayed compounds – biochemical, biotinylated probe, 635/667 nm fluorescence, primary screen (AID 1100); conditions: small-molecule microarray, higher = more signal
[14] = change in splice reporter luminescence, either direction, cell-based, HEK293, spliceosome inhibition project, primary screen (AID 1101); conditions: HEK293 splicing luciferase reporter, 24 h, higher = more signal, called active from +8 up or from −8 down;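 further: HEK293 cells carrying a splicing-competent luciferase reporter gene; test concentration not given here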
[15] = biological target: Fibroblast growth factor 10 (Homo sapiens) (UniProt O15520); experiment: compounds binding fibroblast growth factor 10 – biochemical, small-molecule microarray, 635 nm fluorescence, primary screen (AID 1102); conditions: FGF10 binding, fluorescence 635 nm, higher = more signal
[16] = system: glycogen synthase kinase-3 (GSK3A per assay name; protocol says GSK3B); experiment: compounds binding glycogen synthase kinase-3 – biochemical, small-molecule microarray, 635 nm fluorescence, GSK3A, primary screen (AID 1103); conditions: fluorescence 635 nm, higher = more signal; further: the record names both GSK3A and GSK3B
[17] = biological target: Epidermal growth factor receptor (Homo sapiens) (UniProt P00533); experiment: compounds binding epidermal growth factor receptor – biochemical, small-molecule microarray, 635 nm fluorescence, primary screen (AID 1104); conditions: EGFR binding, higher = more signal;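 further: score merges 667 nm emission intensity with spot signal to noise over triplicate slides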
[18] = biological target: Follistatin-related protein 3 (Homo sapiens) (UniProt O95633); experiment: compounds binding follistatin-related protein 3 – biochemical, small-molecule microarray, 635 nm fluorescence, primary screen (AID 1105); conditions: FSTL3 binding, higher = more signal;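 further: score merges emission near 667 nm and signal to noise per printed spot across three slides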
[19] = biological target: Dickkopf-related protein 1 (Homo sapiens) (UniProt O94907); experiment: small molecules binding DKK1 protein – biochemical, small-molecule microarray, 635 nm fluorescence scan, primary screen (AID 1106); conditions: higher = more signal;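 further: score merges emission near 667 nm with signal to noise over three replicate slides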
[20] = system: Inhibin beta A chain (activin A); experiment: small molecules binding activin A – biochemical, small-molecule microarray, 635 nm fluorescence scan, primary screen (AID 1107); conditions: INHBA, higher = more signal;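 further: mouse activin A protein probed at 4.33 µg/mL on printed slides; score merges bound-protein fluorescence near 667 nm with spot signal-to-noise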

Dickkopf-related protein 1 (Homo sapiens), sequence (O94907 whole entry, looked up): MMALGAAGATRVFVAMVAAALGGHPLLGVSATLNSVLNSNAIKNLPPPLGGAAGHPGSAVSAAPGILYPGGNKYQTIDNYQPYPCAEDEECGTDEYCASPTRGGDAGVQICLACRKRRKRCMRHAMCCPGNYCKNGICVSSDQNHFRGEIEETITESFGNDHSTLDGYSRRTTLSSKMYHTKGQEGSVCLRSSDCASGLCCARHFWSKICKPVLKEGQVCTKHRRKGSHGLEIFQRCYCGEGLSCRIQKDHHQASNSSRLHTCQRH
Fibroblast growth factor 10 (Homo sapiens), sequence (O15520 whole entry, looked up): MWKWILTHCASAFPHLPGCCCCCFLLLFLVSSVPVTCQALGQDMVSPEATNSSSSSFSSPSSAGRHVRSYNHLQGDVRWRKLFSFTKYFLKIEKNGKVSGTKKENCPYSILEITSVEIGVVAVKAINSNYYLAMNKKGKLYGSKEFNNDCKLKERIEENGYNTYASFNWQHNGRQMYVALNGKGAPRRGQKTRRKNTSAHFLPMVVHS
Follistatin-related protein 3 (Homo sapiens), sequence (O95633 whole entry, looked up): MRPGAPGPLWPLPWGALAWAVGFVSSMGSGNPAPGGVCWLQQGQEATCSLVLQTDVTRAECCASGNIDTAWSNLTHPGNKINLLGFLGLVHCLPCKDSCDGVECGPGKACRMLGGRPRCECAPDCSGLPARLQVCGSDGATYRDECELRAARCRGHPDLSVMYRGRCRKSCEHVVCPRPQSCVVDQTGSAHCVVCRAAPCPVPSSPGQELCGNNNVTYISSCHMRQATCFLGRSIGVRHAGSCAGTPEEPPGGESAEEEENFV
Neurogenic locus notch homolog protein 3 (Homo sapiens), sequence (Q9UM47 whole entry, looked up): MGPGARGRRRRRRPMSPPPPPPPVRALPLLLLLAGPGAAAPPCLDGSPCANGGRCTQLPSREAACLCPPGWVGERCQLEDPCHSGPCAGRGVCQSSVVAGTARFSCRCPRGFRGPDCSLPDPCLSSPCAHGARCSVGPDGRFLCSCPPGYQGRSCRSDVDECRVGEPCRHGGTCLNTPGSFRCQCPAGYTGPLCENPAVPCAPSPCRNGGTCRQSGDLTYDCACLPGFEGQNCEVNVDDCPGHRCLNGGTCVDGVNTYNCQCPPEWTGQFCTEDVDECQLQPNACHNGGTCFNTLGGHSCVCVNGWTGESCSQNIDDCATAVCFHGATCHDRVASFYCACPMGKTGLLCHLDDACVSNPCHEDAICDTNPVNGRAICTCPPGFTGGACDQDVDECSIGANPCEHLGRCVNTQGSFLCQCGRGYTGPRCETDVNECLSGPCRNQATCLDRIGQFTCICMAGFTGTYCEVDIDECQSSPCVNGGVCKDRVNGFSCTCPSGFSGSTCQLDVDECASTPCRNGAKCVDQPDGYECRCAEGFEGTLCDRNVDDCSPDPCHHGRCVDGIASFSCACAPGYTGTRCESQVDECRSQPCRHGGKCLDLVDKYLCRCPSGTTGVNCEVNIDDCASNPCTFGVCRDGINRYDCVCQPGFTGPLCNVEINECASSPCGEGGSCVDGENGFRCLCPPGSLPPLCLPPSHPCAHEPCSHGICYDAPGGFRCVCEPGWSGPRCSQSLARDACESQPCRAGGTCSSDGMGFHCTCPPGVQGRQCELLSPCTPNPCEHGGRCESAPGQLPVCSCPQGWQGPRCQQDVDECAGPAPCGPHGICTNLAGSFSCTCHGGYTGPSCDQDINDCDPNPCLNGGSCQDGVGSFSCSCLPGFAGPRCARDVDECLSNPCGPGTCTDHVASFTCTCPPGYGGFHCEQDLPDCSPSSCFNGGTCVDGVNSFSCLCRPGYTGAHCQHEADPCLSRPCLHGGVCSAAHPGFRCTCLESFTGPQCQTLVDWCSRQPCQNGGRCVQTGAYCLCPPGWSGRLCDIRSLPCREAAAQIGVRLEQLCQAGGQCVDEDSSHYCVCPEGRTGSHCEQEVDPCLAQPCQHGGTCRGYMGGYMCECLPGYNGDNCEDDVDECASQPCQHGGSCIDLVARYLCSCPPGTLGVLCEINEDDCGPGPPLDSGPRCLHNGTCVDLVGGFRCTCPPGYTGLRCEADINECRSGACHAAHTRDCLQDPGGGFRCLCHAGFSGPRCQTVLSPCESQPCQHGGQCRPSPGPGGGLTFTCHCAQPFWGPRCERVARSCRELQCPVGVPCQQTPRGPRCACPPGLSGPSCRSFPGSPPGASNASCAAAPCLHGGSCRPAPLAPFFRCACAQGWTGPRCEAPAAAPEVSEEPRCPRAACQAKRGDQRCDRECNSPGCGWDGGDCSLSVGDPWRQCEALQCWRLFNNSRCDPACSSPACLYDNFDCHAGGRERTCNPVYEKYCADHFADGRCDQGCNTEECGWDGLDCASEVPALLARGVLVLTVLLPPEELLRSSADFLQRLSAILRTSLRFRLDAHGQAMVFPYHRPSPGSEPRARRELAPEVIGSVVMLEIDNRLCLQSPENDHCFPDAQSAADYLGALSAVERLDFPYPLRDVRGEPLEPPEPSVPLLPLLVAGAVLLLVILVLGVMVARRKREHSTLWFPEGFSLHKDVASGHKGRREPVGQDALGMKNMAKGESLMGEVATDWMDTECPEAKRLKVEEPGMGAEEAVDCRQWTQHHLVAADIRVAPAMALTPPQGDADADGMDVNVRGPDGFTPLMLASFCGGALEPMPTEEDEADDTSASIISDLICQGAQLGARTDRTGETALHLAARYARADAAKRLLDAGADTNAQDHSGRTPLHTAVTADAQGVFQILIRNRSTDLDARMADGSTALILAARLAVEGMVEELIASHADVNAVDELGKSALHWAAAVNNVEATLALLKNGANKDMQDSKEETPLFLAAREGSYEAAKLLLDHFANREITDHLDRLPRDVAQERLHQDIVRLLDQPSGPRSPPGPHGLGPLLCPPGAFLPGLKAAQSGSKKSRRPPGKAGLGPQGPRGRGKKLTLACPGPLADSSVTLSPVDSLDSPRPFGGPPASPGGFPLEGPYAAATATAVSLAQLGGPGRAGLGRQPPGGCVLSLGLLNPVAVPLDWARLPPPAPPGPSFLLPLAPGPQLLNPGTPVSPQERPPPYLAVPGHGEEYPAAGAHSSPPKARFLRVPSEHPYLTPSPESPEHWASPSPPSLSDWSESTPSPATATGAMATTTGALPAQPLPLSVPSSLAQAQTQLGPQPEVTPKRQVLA
Torsin-1A-interacting protein 2 (Homo sapiens), sequence (Q8NFQ8 whole entry, looked up): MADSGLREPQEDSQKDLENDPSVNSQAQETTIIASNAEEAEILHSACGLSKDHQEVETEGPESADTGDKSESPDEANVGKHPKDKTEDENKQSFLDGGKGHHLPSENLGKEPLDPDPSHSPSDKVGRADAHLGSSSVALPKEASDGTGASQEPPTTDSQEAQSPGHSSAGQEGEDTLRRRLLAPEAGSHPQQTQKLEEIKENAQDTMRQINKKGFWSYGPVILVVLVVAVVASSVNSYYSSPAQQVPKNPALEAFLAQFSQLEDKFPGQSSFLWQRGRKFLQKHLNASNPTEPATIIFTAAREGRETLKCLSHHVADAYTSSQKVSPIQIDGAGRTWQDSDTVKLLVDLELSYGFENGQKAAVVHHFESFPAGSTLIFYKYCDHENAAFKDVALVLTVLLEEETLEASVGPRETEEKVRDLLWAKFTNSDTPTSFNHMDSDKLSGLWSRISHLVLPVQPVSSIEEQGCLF
Epidermal growth factor receptor (Homo sapiens), sequence (P00533 whole entry, looked up): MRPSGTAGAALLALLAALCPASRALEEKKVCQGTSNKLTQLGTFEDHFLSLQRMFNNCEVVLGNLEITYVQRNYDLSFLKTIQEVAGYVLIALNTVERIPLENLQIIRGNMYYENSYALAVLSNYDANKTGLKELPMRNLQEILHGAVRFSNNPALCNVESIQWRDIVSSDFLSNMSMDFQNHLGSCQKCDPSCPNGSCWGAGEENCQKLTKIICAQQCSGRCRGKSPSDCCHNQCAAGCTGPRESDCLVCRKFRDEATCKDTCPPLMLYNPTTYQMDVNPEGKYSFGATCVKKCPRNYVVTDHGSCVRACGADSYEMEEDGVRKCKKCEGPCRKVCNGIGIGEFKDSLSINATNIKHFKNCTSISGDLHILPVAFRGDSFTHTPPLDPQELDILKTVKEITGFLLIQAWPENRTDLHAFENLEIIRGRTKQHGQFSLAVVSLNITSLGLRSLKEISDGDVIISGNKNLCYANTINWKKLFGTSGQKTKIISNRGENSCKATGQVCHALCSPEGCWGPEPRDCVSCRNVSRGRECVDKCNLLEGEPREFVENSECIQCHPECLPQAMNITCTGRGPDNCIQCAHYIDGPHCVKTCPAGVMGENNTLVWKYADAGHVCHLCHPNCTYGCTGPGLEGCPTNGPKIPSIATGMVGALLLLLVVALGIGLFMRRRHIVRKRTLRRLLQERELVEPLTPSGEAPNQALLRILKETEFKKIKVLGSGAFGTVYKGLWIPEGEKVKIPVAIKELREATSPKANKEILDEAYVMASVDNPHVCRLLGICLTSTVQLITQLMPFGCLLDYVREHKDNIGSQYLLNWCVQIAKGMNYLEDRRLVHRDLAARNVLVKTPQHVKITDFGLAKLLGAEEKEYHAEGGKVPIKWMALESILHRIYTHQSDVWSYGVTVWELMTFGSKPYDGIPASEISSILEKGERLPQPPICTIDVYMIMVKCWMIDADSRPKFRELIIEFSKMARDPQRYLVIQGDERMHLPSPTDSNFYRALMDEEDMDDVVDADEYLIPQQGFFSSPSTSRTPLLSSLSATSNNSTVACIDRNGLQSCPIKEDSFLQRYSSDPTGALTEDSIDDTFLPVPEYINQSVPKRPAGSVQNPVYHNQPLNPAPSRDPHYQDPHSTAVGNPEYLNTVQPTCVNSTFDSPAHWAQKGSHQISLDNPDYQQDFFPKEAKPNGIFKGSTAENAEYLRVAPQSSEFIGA

Row | SMILES | composite z-score [1] | z-score [2] | z-score [3] | z-score [4] | composite z-score [5] | z-score [6] | composite z-score [7] | composite z-score [8] | composite z-score [9] | composite z-score [10] | composite z-score [11] | composite z-score [12] | composite z-score [13] | z-score [14] | composite z-score [15] | composite z-score [16] | composite z-score [17] | composite z-score [18] | composite z-score [19] | composite z-score [20]
1 | COc1ccc(C(=O)Nc2cccc(CN3C(=O)[C@]4(O[C@H](CC(=O)N5Cc6ccccc6C[C@H]5CO)[C@@H]([Si](C)(C)c5ccc(OC)cc5)[C@@H]4C)c4ccccc43)c2)cc1 | 1.55 | 0.143 (inactive) | 1.46 (inactive) | 1.79 (inactive) | 0.906 | 2.31 (inactive) | -0.186 | 1.73 | 1.1 | -0.027 | 0.895 | -0.245 | -0.362 | -0.865 (inactive) | 0.946 | 0.955 | 1.24 | 1.42 | 1.34 | 1.21
2 | COC(=O)C(CC#Cc1ccc2c(c1)[C@]1(C(=O)N2)[C@H](C(=O)N2CCc3cc(OC)c(OC)cc3C2)[C@H]2C(=O)O[C@H](c3ccccc3)[C@H](c3ccccc3)N2[C@@H]1c1ccccc1OCCO)C(=O)OC | 1.54 | 2.06 (inactive) | 1.54 (inactive) | 3.78 (inactive) | 3.06 | 0.49 (inactive) | -0.0862 | 1.36 | 1.07 | 0.0457 | 1.3 | 0.581 | 0.623 | 0.234 (inactive) | 0.954 | 1.34 | 0.529 | 1.28 | 0.627 | -0.592
3 | CC(C)C(=C=CC[C@H](O)c1ccccc1OCCO)C[C@H](O)COCc1ccccc1 | 0.251 | -0.024 (inactive) | -1.26 (inactive) | -0.501 (inactive) | 2.8 | -0.0543 (inactive) | -0.187 | -0.0604 | -0.287 | -0.13 | 1.63 | -0.293 | -0.0177 | -0.114 (inactive) | 0.444 | -0.409 | -0.593 | -0.428 | -0.42 | 0.482
4 | COCCOC(=O)N1C(=O)[C@@]2(c3cc(C#CCC(C(=O)OC)C(=O)OC)ccc31)[C@H](C(=O)Nc1nc3ccccc3s1)[C@H]1C(=O)O[C@H](c3ccccc3)[C@H](c3ccccc3)N1[C@@H]2c1ccc(O)cc1 | 1.53 | 1.42 (inactive) | 0.431 (inactive) | 1.16 (inactive) | 2.51 | 0.28 (inactive) | 0.0085 | 0.92 | 1.04 | 0.107 | 1.42 | 0.0737 | 0.309 | -0.88 (inactive) | 1.34 | 1.3 | 0.861 | 1.41 | 1.06 | 0.157
5 | CCCCCCc1nc(Cc2cc(OC)c(OC)c(OC)c2)cc2c1[Si](C(C)C)(C(C)C)O[C@H]2c1ccccc1 | 0.811 | 0.153 (inactive) | 0.87 (inactive) | 0.0217 (inactive) | -0.0751 | -1.41 (inactive) | -0.176 | 0.619 | 0.819 | -0.0975 | 0.268 | -0.333 | -0.511 | -0.189 (inactive) | 0.351 | 0.124 | 0.569 | 0.594 | 0.548 | 0.882
6 | CC(C)=CCCC(C)=CC(O)C1C=CC2C(=O)NC(=O)C2N1Nc1ccccn1 (stereo not given) | 1.56 | -1.17 (inactive) | 0.504 (inactive) | -0.952 (inactive) | 1.8 | -0.978 (inactive) | 0.212 | 1.36 | 1.11 | 0.186 | 1.52 | 0.0536 | -0.319 | -0.121 (inactive) | 1.46 | 1.29 | 1.68 | 1.55 | 1.76 | 1.6
7 | COc1ccc(C(O)C2C=CC3C(=O)N(c4ccccc4)C(=O)C3N2Nc2ccc(C#N)cc2)cc1OCc1ccccc1 (stereo not given) | 1.3 | -0.598 (inactive) | 1.66 (inactive) | 1.38 (inactive) | 2.6 | -1.16 (inactive) | 0.455 | -0.634 | 1.11 | 0.0808 | 1.09 | 1.31 | 1.42 | 0.471 (inactive) | 0.372 | 0.564 | 0.0706 | 0.727 | -0.463 | 0.898
8 | O=C(O)[C@H](Cc1ccccc1)n1cc(C2(O)CCCCC2)nn1 | 0.499 | -0.418 (inactive) | 0.255 (inactive) | -0.444 (inactive) | 1.71 | -1.15 (inactive) | -0.137 | 0.392 | 0.541 | -0.0211 | -0.0685 | -0.201 | -0.518 | -0.358 (inactive) | 0.193 | 0.938 | 0.213 | 0.343 | 0.196 | -0.0247
9 | CC(C)(C)N1CC=CC23O[C@@H]4/C=C\CCCOC(=O)C4[C@H]2C(=O)N(CCCCCO)[C@@H]3C1=O (stereo not given in full) | -0.981 | -0.143 (inactive) | 0.0289 (inactive) | -0.635 (inactive) | 0.389 | -0.938 (inactive) | -0.114 | -1.48 | -0.457 | -0.289 | 1.58 | -0.3 | 0.149 | -0.464 (inactive) | -0.943 | -0.581 | -1.43 | -1.63 | -0.473 | -1.11
